Assay outcomes (PubChem BioAssay)
Shiga toxin inh: inhibitors of Shiga toxin in Vero cells; Vero cells, Shiga toxin protein synthesis inhibition reporter; inhibition, % at 38.7 µM; 290,000 compounds, 9.2% hits; AID 2315; in the data active = inhibition mostly above about 28%, no sharp cut-off; inactive = mostly below about 43%; also: 0% is about no effect
Lassa entry inh: inhibitors of Lassa virus binding or cell entry; AID 540256; Potency, µM (series often up to 37.9 µM), inactives show at the top dose activity change, negative = inhibition, actives largely listed as inhibitors; 300,000 compounds, 1.2% hits; Lassa virus pseudotype entry inhibition, cell reporter; calls by dose curve; tested in HEK293 cells; also: potency is read from the fitted curve at half-maximal effect; % is scaled to controls: 0 for no effect and ±100 for the full control effect; nearly all actives have a fitted effect of over 50% in size
Cycloheximide cs: counter-screen for Shiga toxin inhibitors: cycloheximide protein synthesis inhibition; AID 2314; max response, %; 300,000 compounds, 12% hits; cell reporter, cycloheximide protein synthesis inhibition counterscreen; in the data active = max response mostly above about 13%, no sharp cut-off; inactive = mostly below about 14%; also: read at 38.3 µM for the half of the compounds with a filed dose; 0% is about no effect
Marburg entry inh: Marburg virus entry inhibition. Marburg virus pseudotyped entry inhibition, cell reporter. Potency, µM (highest dose often 37.8 µM), without a hit: top-dose activity change, negative = inhibition, usual class: inhibitors. 300,000 compounds, 1.8% hits. AID 540276; calls by dose curve; tested in HEK293 cells; also: potency is read from the fitted curve at half-maximal effect; % is scaled to controls: 0 for no effect and ±100 for the full control effect
* hit, by the source's call; ? = inconclusive; · = not tested or not shown; [ ] = remark or other dose. In the library only some 12% were active in any assay of this set; here they are far more common.

SMILES	Shiga toxin inh	Lassa entry inh	Cycloheximide cs	Marburg entry inh
CC(=O)Nc1ccc(NC(=O)CCCc2c[nH]c3ccccc23)cc1	-19	7%[46.1 µM]	1	?
NS(=O)(=O)c1ccc(NC(=O)CN2CCN(c3ccc(F)cc3)CC2)cc1	·	10%[46.1 µM]	·	·
CN(C)c1ccc(C(=O)OCC(=O)NCCNC(=O)COC(=O)c2ccc(N(C)C)cc2)cc1	71*	12%	30*	?
COc1cccc(-c2cc(C(=O)NCCc3ccc(C)cc3)[nH]n2)c1	·	-23%[46.1 µM]	·	·
CC(=O)Nc1ccc2c(c1)nc1n2CCSC1	-42	3%	1	3%
Clc1ccsc1-c1ccnc(-n2cccc2)n1	52*	14%[46.1 µM]	22*	?
Cc1c(C(=O)Nc2nc3ccccc3[nH]2)cccc1[N+](=O)[O-]	28	23%	15*	?
CCn1cc(SCC(=O)NCC2CCCO2)c2ccccc21 (centres undefined)	3	·	6.6*	·
O=C(c1ccccc1F)N1c2nc(-c3ccco3)nn2C2(CCCCC2)[C@@H]2CCCC[C@@H]21	·	6%[46.1 µM]	·	?
COc1ccc(O)c(/C=N/NC(=S)Nc2cccc(S(=O)(=O)N(C)C)c2)c1	13	4.6µM*	18*	3.7µM*
CCCCCn1c(=O)[nH]c2cc(C(=O)NCc3ccc(OC)cc3)ccc2c1=O	·	8%[46.1 µM]	·	-8%[46.1 µM]
O=C(CSc1nc2ccccc2n1Cc1ccccc1Cl)N/N=C/c1ccccc1C(=O)O	39	·	17*	·
COc1ccc(CCC(=O)NCCS(=O)(=O)N2CCN(c3ccccc3OC)CC2)cc1	-16	·	-4	·
CCOC(=O)CCN1C(=O)[C@@H]2[C@H]3[C@H](O)[C@H](O)CC(=NNC(=O)OCc4ccc(OC)cc4)[C@H]3CC[C@H]2C1=O	·	0.17µM*	·	22%[14.2 µM]
O=C(/C=C/c1ccco1)NC1=NCCS1	43*	?	61*	5%
Cc1ccc2[nH]c3c(c2c1)CN(C(=O)CN1C[C@@H](C)O[C@@H](C)C1)CC3	·	·	·	6%
CCN(C(=O)CSc1nc2scc(-c3ccccc3)c2c(=O)n1N)C1CCS(=O)(=O)C1 (centres undefined)	·	1%	·	5%
Cc1ccc(OCC(=O)Nc2ccc(Cl)cc2)c(-n2nc3ccccc3n2)c1	-1	?	2	?
CCOc1ccccc1OCC(=O)Nc1cc(C)on1	·	3%	·	-25%
CC1CCCN(Cc2c(O)ccc3c(=O)c(-c4nc5ccccc5s4)c(N)oc23)C1 (centres undefined)	10	?	5	?
Clc1cc(Cl)c(OCc2nc(-c3ccccn3)no2)cc1Cl	125*	?	47*	?
COc1ccc(C(C(=O)NCC2CCCO2)N(Cc2cccs2)C(=O)c2snc(C(N)=O)c2N)cc1 (centres undefined)	6	?	-4	3.2µM*
O=C(NCc1ccncc1)C(=O)N/N=C/c1ccccn1	-5	?	-1	4%[46.1 µM]
CCOC(=O)CN1N=C(/C=C/c2ccc(C(C)C)cc2)CCC1=O	37	-4%[46.1 µM]	35*	?
CS(=O)(=O)c1ccc2nc(NC(=O)c3cccs3)sc2c1	9	?	-2	2.2µM*
SMILES	Shiga toxin inh	Lassa entry inh	Cycloheximide cs	Marburg entry inh
Cc1cc(C)n(-c2ccc(S(=O)(=O)N3CCOCC3)cc2[N+](=O)[O-])n1	-15	-10%	1	-3%[46.1 µM]
COc1ccc(CCNC(=O)c2ccc(OCc3c(C)noc3C)c(OC)c2)cc1	·	?	·	12%
CCC1(O)CCCC2C3CCC4CC(=O)CCC4(C)C3C(=O)CC21C (centres undefined)	·	-21%	·	-15%
O=C(Cc1ccc(F)cc1)NCCc1ccccc1	-8	0%	3	?
CC(C)NC(=O)CSc1nc(-c2ccccc2)cs1	89*	·	26*	·
N#CCSc1nnc(-c2ccccc2)c(-c2ccccc2)n1	-9	-14%	-3	-1%
Cc1ccc2c(c1)C(=O)CC(c1ccc3c(c1)OCCO3)O2 (centres undefined)	64*	·	41*	·
COc1cc(/C=N/n2cc(-c3ccccc3)[nH]c2=S)cc(OC)c1O	36	·	62*	·
COc1ccc(CCn2nnnc2C2(c3ccc(C)cc3)CC2)cc1	·	-21%	·	-5%
CCOC(=O)C1CCN(C(c2cccnc2)c2c(NC(=O)c3ccco3)sc(C)c2C)CC1 (centres undefined)	32	?	21*	?
COc1cccc(C(=O)NNC2=C(C(=O)C(F)(F)F)CCC2)c1	68*	1%[46.1 µM]	41*	?
COC(=O)n1ccc(C(=O)Nc2ccccc2F)n1	75	7%	27*	5%
COc1cccc(-c2csc(NC(C)=O)n2)c1	87*	?	47*	-20%
C=CCn1c(C)cc(C(=O)CSc2nc3ccccc3[nH]2)c1C	69*	4.6µM*	34*	?
O=S(=O)(Nc1cccc(-n2cnnn2)c1)c1ccccc1F	8	·	-2	·
O=[N+]([O-])c1ccc2nc(CN3CCCCC3)[nH]c2c1	20	?	15	7%[46.1 µM]
CCC(=O)Nc1nc2ccc(NC(C)=O)cc2s1	47	1%	33*	-8%
CCN(CC(=O)Nc1ccc(NC(C)=O)cc1)C(=O)C1(c2ccccc2)CC1	·	22%	·	0%
CCOc1ccc(NC(=O)CN(C)C(=O)CC(NC(=O)c2ccccc2)c2ccccc2)cc1OCC (centres undefined)	·	2%	·	-3%
COC(=O)c1sc(-c2ccc(C(C)(C)C)cc2)cc1NC(=O)CCC(=O)O	64*	·	27*	·
CCN(C(=O)COC(=O)c1cc(-c2cccc3ccccc23)nc2ccccc12)C1CCS(=O)(=O)C1 (centres undefined)	-9	-18%	-1	-10%
CC(C)CNC(=S)NC(=O)c1ccc(F)cc1	118*	7%	62*	?
Cn1c(SCC(=O)Nc2ccc3nc(SCC(=O)N4CCCC4)sc3c2)nnc1-c1ccc(N)cc1	-5	4%	-2	-12%
O=C(Nc1ccc(NC(=O)c2cccs2)cc1)c1ccc(Cl)cc1	·	-2%[46.1 µM]	·	·
Fc1ccc(-c2ccc(Nc3cccc(F)c3)nn2)cc1	51*	6%[46.1 µM]	46*	?
SMILES	Shiga toxin inh	Lassa entry inh	Cycloheximide cs	Marburg entry inh
CC1CC(C)CC(C)C(O)C(C#N)=CC=CCC(C2CCCC2C(=O)O)OC(=O)CC(O)C(C)C1 (centres undefined)	·	1.4µM*	·	0.45µM*
COc1ccc(OC2CCN(S(=O)(=O)c3cccc(F)c3)CC2)cc1	81*	-28%[46.1 µM]	36*	-3%[46.1 µM]
Cc1cc(C)nc(SCC(=O)N2CCC(C(N)=O)CC2)n1	-2	-3%	-4	22%
Cc1cc2c(cc1Cl)N(C(=O)Nc1ccnc3ccccc13)CC2	·	-6%	·	?
COc1cc2c(cc1NCc1ccc3c(c1)OCO3)oc1ccccc12	68*	?	37*	?
COc1ccc(CCC(=O)Nc2sccc2C#N)cc1	131*	21%[46.1 µM]	51*	?
COc1cccc(N2CCN(S(=O)(=O)c3cc(-c4cc(C)no4)ccc3C)CC2)c1	·	14%[46.1 µM]	·	·
